In PubChem BioAssay (Tox21) one finds outcome and Potency data, which are given here for seven molecules.

Inconclusive results are not listed. A number with no mark means an inactive call. Active and inactive are the calls of the source. Unless noted, calls come from the whole dose curve; as a rule, active = well fitted curve in the direction sought with a large enough effect in the repeat runs; inconclusive = weak or mixed curves; inactive = no such curve, though single readings can be large; an effect the other way counts as inactive or inconclusive.

Assay [1] in a line: qHTS assay to identify small molecule agonists of the NFkB signaling pathway - cell viability counter screen (AID 1159515; calls by dose curve; note: series mostly up to about 61 µM; nearly all actives have a fitted effect of over 55% in size). Put shortly: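 Plate 2,000 NFkB-bla ME-180 cells/well; incubate overnight. Add compounds, 5 hr at 37 C. Add FRET substrate, 1.5 hr RT. Add CellTiter-Glo, 30 min RT; read luminescence.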
Assay [2] in a line: qHTS assay to identify small molecule agonists of the endoplasmic reticulum stress response signaling pathway (AID 1159516; active = well fitted activation curve with a large enough effect in the signal ratio in the repeat runs, not every such curve was filed as active; the % refers to the signal ratio). In short, it runs like this: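 Beta-lactamase expression from the ER stress response element in HeLa reporter cells is quantified with the LiveBLAzer B/G FRET substrate, read at 405 nm excitation after 2 hr at room temperature, following 5 hr compound treatment at 37 C.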
(In general: qHTS replaces the single test concentration by a dilution series.)

Assay [3] in a line: qHTS assay to identify small molecule agonists of the endoplasmic reticulum stress response signaling pathway - cell viability counter screen (AID 1159517; calls by dose curve; note: series mostly up to about 61 µM; nearly all actives have a fitted effect of over 50% in size). In short, it runs like this: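 Cytotoxicity of test compounds toward ESRE-bla HeLa cells was assessed after 5 hr exposure. The luminescent CellTiter-Glo signal was measured 30 min after reagent addition.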
A short description of assay [4]: qHTS assay to identify small molecule antagonists of the retinoid-related orphan receptor gamma (ROR-gamma) signaling pathway - cell viability counter screen (AID 1159520). Note: nearly all actives have a fitted effect of over 50% in size. Put shortly:
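Tet-on ROR gamma CHO cells (1,000/well) were plated 4 hr, given compounds in DMSO for 2 hr at 37 C, then induced with 1 uM final doxycycline for 16 hr. Viability was read as ATP by CellTiter-Glo luminescence after 30 min.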

For assay [5], the target named is Nuclear receptor ROR-gamma (Homo sapiens) (UniProt P51449). Description: qHTS assay to identify small molecule antagonists of the retinoid-related orphan receptor gamma (ROR-gamma) signaling pathway (AID 1159521;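 note: CHO cells with doxycycline inducible ROR-gamma driving an RORE luciferase reporter; top concentration of the series differs between compounds; nearly all actives have a fitted effect of over 50% in size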). Put shortly:
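Tet-on RORγ CHO cells carrying a ROR response element–luciferase reporter were pretreated with compounds for 2 h, then induced with 1 uM (final) doxycycline hyclate for 16 h at 37 C. Antagonism was read as decreased ONE-Glo luminescence.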

Assay [6] can be described thus: qHTS assay to identify small molecule agonists of the AP-1 signaling pathway - cell viability counter screen (AID 1159525; calls by dose curve; note: nearly all actives have a fitted effect of over 55% in size). Put shortly: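 Each titration point was normalised to DMSO and tetra n-octyl ammonium bromide controls. The read was Cell Titer Glo luminescence after 30 min at RT, following 5 h compound exposure of ME-180 AP-1-bla cells at 37 °C.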
The nature of assay [7]: qHTS assay to identify small molecule agonists of the AP-1 signaling pathway (AID 1159526; calls by dose curve).
Assay [8] deals with Retinoic acid receptor RXR-alpha (Homo sapiens) (UniProt P19793). Description: qHTS assay to identify small molecule agonists of the RXR signaling pathway (AID 1159527; calls by dose curve; note: nearly all actives have a fitted effect of over 35% in size; note: potency is the fitted concentration of half-maximal effect). Put shortly:
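GeneBLAzer RXR-alpha-UAS-bla HEK 293T cells in medium with 2% charcoal-stripped FBS, pre-incubated 5 hr at 37 C, then exposed to compounds 16 hr. Beta-lactamase reporter read by FRET substrate, 2 hr room temperature, 460/530 nm emission.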

The nature of assay [9]: qHTS assay to identify small molecule agonists of the RXR signaling pathway - cell viability counter screen (AID 1159529). Note: series mostly up to about 77 µM; nearly all actives have a fitted effect of over 50% in size. Put shortly: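 RXR-alpha-UAS-bla HEK 293T cells in medium with 2% charcoal-stripped FBS were preincubated 5 hr, then exposed to compounds for 16 hr at 37 C. Viability was read as CellTiter-Glo luminescence after 30 min at room temperature.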
Assay [10] is described as follows: qHTS assay to identify small molecule antagonists of the retinoid acid receptor (RAR) signaling pathway - cell viability counter screen (AID 1159551). Note: nearly all actives have a fitted effect of over 35% in size. Put shortly:
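Viability of C3RL4 cells is quantified from ATP by luminescence after 6 h treatment at 37 C with compounds and 1 uM retinol.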

A short description of assay [11]: qHTS assay to identify small molecule agonists of the retinoic acid receptor (RAR) signaling pathway (AID 1159553). Note: potency is the fitted concentration of half-maximal effect. In short, it runs like this:
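Compounds dissolved in DMSO were pinned onto C3RL4 cells seeded the previous day, and plates were held 6 hr at 37 C. RARE-driven luciferase output was then read by luminescence.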

For assay [12], the target named is Luciferin 4-monooxygenase (Photinus pyralis) (UniProt P08659). Nature of the assay: qHTS assay to identify small molecule inhibitors of firefly luciferase (AID 1224835). Note: nearly all actives have a fitted effect of over 25% in size. Note: potency is the fitted concentration of half-maximal effect. Put shortly:
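Quantitative HTS format; KM concentrations of both substrates. Purified P. pyralis FLuc activity quantified from luminescence images.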

The nature of assay [13]: qHTS assay to identify small molecule agonists of the constitutive androstane receptor (CAR) signaling pathway - cell viability counter screen (AID 1224836). Note: series mostly up to about 92 µM; nearly all actives have a fitted effect of over 45% in size. Put shortly: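 HepG2 cells stably carrying hCAR and a CYP2B6-2.2kb reporter were plated 4 h, then given compounds at 15 concentrations plus PK11195 (final 0.75 uM). After 23 h at 37 C, viability was read by CellTiter-Fluor fluorescence.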

Assay [14] can be described thus: qHTS assay to identify small molecule antagonists of the constitutive androstane receptor (CAR) signaling pathway - cell viability counter screen (AID 1224837). Note: series mostly up to about 92 µM; nearly all actives have a fitted effect of over 45% in size. In short, it runs like this: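 In quantitative HTS format, compounds at 15 concentrations were applied to HepG2 cells double-transfected with hCAR and CYP2B6-2.2kb under 50 nM CITCO stimulation; live-cell protease activity was read after 23 hr via CellTiter-Fluor.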

Assay [15] concerns the target Nuclear receptor subfamily 1 group I member 3 (Homo sapiens) (UniProt Q14994). Nature of the assay: qHTS assay to identify small molecule agonists of the constitutive androstane receptor (CAR) signaling pathway (AID 1224839). Note: series mostly up to about 92 µM; nearly all actives have a fitted effect of over 15% in size. In short, it runs like this:
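HepG2 cells stably expressing hCAR and a CYP2B6-2.2kb luciferase reporter were treated with compounds at 15 concentrations plus 0.75 uM PK11195 (final) for 24 h at 37 C; luminescence was read after ONE-Glo addition.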

Assay [16] can be described thus: qHTS assay to identify small molecule antagonists of the vitamin D receptor (VDR) signaling pathway - cell viability counter screen (AID 743225). Note: nearly all actives have a fitted effect of over 50% in size. In short, it runs like this:
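VDR-bla HEK 293T cells, 4 h pre-incubation at 37C, then compound plus 1-alpha,25-dihydroxyvitamin D3 (3 nM final) for 16 h. After the beta-lactamase FRET read, CellTiter-Glo was added to the same wells; luminescence after 30 min at room temperature.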

Assay [17] is described as follows: qHTS assay to identify small molecule antagonists of the retinoic acid receptor (RAR) signaling pathway (AID 1159552; note: nearly all actives have a fitted effect of over 50% in size). Put shortly:
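RARE-luc C3RL4 cells; cpds + 1 uM (final) retinol, 6 hr, 37 C/5% CO2; luciferase reagent, 30 min RT, luminescence readout. Inhibitors of retinol-driven signal scored.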

Assay [18] is described as follows: qHTS assay to identify small molecule antagonists of the estrogen related receptor (ERR) signaling pathway from Tox21 library - cell viability counter screen (AID 1224834). Note: nearly all actives have a fitted effect of over 30% in size. Put shortly:
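In this quantitative HTS format, ERR cells receive compounds in DMSO and are incubated for 17.5 h at 37 C. Live-cell protease activity is then detected with CellTiter-Fluor.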

A short description of assay [19]: qHTS assay to identify small molecule antagonists of the estrogen related receptor signaling pathway with the pleiotropic PPARgamma coactivator (PGC) from Tox21 10K library - cell viability counter screen (AID 1224840; active = well fitted cell-killing curve with a large enough effect in the repeat runs, not every such curve was filed as active; note: nearly all actives have a fitted effect of over 40% in size). In short, it runs like this: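 Viability counter screen, PGC/ERR cells: 17.5 h compound exposure at 37 C, CellTiter-Fluor fluorescence endpoint.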

The target in assay [20] is Nuclear receptor subfamily 1 group I member 3 (Homo sapiens) (UniProt Q14994). Nature of the assay: qHTS assay to identify small molecule antagonists of the constitutive androstane receptor (CAR) signaling pathway (AID 1224838). Note: nearly all actives have a fitted effect of over 40% in size. In short, it runs like this: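 CITCO-stimulated (50 nM final) HepG2 cells stably transfected with hCAR and CYP2B6-2.2kb luciferase were exposed to compounds at 15 concentrations for 24 h at 37 C/5% CO2. A luciferase reagent was added and luminescence recorded after 30 min.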
Chain of Nuclear receptor subfamily 1 group I member 3 (Homo sapiens) (Q14994 whole entry, looked up): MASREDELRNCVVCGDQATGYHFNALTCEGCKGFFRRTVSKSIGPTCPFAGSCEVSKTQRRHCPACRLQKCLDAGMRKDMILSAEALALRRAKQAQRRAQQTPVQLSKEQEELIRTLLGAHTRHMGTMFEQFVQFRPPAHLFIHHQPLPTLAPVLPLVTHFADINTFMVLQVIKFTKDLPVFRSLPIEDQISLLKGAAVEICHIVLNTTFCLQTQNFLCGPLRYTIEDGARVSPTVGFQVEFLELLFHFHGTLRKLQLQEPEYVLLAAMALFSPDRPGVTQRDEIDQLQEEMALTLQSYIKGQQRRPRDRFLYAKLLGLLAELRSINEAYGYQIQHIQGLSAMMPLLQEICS

Chain of Retinoic acid receptor RXR-alpha (Homo sapiens) (P19793 whole entry, looked up): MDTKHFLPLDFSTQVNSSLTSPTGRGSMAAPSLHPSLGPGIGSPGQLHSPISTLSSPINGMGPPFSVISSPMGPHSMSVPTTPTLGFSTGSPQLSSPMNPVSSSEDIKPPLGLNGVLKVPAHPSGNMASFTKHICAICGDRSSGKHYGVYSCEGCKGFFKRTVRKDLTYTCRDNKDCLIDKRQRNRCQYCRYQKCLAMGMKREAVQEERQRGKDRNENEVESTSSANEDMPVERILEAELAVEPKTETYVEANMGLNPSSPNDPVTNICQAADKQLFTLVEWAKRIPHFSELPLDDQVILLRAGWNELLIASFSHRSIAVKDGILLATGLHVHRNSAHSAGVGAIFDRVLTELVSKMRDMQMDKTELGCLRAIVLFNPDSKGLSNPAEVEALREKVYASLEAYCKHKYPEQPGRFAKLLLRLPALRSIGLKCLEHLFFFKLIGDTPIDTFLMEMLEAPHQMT
Chain of Luciferin 4-monooxygenase (Photinus pyralis) (P08659 whole entry, looked up): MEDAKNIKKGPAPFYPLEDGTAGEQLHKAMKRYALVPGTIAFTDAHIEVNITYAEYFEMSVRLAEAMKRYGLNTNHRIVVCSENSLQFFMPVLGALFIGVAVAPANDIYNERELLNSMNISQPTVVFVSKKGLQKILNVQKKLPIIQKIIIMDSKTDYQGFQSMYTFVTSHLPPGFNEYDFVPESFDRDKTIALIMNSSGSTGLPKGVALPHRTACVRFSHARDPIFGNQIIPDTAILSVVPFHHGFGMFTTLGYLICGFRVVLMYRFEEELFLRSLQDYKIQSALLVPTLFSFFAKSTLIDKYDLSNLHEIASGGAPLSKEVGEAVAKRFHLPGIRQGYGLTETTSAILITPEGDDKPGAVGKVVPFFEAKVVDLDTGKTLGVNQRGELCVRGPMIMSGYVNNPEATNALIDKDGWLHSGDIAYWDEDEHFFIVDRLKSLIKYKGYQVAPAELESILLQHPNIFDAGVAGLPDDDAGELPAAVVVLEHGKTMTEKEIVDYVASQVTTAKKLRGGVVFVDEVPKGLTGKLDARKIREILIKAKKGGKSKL

With `CCCC(=O)CC`, the molecule was classed as inactive in [1], in assay [3], in assay [4], in assay [5], in [6] and in assay [10]. Moreover, the outcome in assay [13] and in assay [14] was inactive. Further, the Potency entry in assay [2], in assay [7], in assay [8], in assay [9], in assay [11] and in assay [12] was “inactive” each time. Moreover, in assay [15], the Potency result was “inactive”.
As for `CCCCCCCCCCCBr`, the outcome in assay [16], in [1], in [3], in assay [4], in [5] and in assay [6] was inactive. Further, the molecule was classed as inactive in [10], in assay [17], in assay [18], in assay [13], in assay [14] and in [19]. Besides, the Potency entry in assay [2], in [7], in assay [8], in [11], in assay [12] and in assay [15] was “inactive” each time.
As to `O=Cc1ccc(C(=O)O)cc1`, the call in [16], in [1], in assay [3], in assay [4], in [5] and in assay [6] was inactive. Also, the outcome in [10], in assay [17], in assay [18], in assay [13], in assay [14] and in assay [20] was inactive. In addition, the outcome in assay [19] was inactive. In addition, the Potency entry in assay [2], in assay [7], in [8], in assay [11], in assay [12] and in assay [15] was “inactive” each time.
With `CCCCCCC(=O)c1ccccc1`, the result in assay [16], in [1], in assay [3], in assay [4], in assay [5] and in [6] was inactive. Besides, the result in assay [10], in assay [17], in assay [18], in assay [13], in assay [14] and in assay [20] was inactive. Besides, the molecule was classed as inactive in assay [19]. The Potency result in assay [2], in assay [7] and in [8] was “inactive” in each case. Further, the values for the Potency in assay [11] and in assay [12] were 54.5 µM (active) and 7.1 µM (active), respectively.
Consider `Nc1nc(Cl)cc(Cl)n1`, for which the molecule was called inactive in assay [16], in assay [1], in assay [3], in [4], in assay [5] and in assay [6]. Further, the outcome in assay [10], in [17], in [18], in [13], in [14] and in assay [20] was inactive. Also, the call in assay [19] was inactive. In addition, the Potency entry in assay [2], in [7], in assay [8], in assay [11] and in assay [12] was “inactive” each time.
Take `CCCCCCCCOCCC#N`: the outcome in [16], in [1], in assay [3], in [4], in assay [5] and in assay [6] was inactive. Besides, the result in assay [10], in [17], in [18], in assay [13], in assay [14] and in assay [20] was inactive. Besides, the Potency entry in [2], in assay [7], in [8], in [11], in assay [12] and in assay [15] was “inactive” throughout.
With `C/C=C(\C)C(=O)OC/C=C(\C)CCC=C(C)C`, the result in assay [16], in assay [1], in assay [3], in assay [4], in assay [5] and in [6] was inactive. The call in assay [10], in [17], in assay [18], in [13], in assay [14] and in assay [19] was inactive. In addition, the Potency entry in assay [2], in [7], in assay [11] and in assay [12] was “inactive” throughout. In [8], the Potency was 21.9 µM (active).
